Reference: PubChem BioAssay (NCATS)
Where “and” joins values, the source holds several entries; their conditions need not be identical. Equal entries are not always repeated. Inconclusive results are not listed. Calls of active or inactive are those of the source. Unless noted, no rule for the calls is given here.

What was measured:
[1] = qHTS Assay for Identifying Gametocytocidal Compounds (AID 743244; active = well fitted curve in the direction sought with a large enough effect; an effect the other way counts as inactive or inconclusive; also: potency is read from the fitted curve at half-maximal effect;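 as to max response: % is scaled to controls: 0 for no effect and ±100 for the full control effect; actives lower the fluorescent signal which means gametocytes are killed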); conditions: P. falciparum 3D7 stage III-V gametocytes, alamarBlue, 72 h; max response: stronger effect = lower value
In short: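 Fluorescence at Ex 525/Em 598 nm, recorded 24 h after alamarBlue addition, reports residual metabolic activity of 3D7 gametocytes (stages III–V) following 72 h compound exposure at 37 °C, 5% CO2.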

[2] = qHTS profiling for inhibitors of Plasmodium falciparum (DD2) proliferation (AID 743323); conditions: lower = more inhibition; at 28.7 µM (top of the series)
In short: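 P. falciparum Dd2-infected erythrocytes (0.3% parasitemia, 2.5% hematocrit) exposed 72 h at 37 C, 5% CO2. Lysis with SYBR Green, overnight at room temperature, fluorescence 485/535 nm; normalized to 0.29 uM artemisinin and DMSO.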

[3] = qHTS profiling for inhibitors of Plasmodium falciparum (HB3) proliferation (AID 743324; active = well fitted curve in the direction sought with a large enough effect; an effect the other way counts as inactive or inconclusive;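 also: 100% = DMSO vehicle wells and 0% = artemisinin-treated control wells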); conditions: Plasmodium falciparum HB3 blood-stage proliferation; at 28.7 µM (top of the series)
In short: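 P. falciparum HB3 grown in erythrocytes (0.3% parasitemia, 2.5% hematocrit final) with compound for 72 h at 37 C, 5% CO2. Parasite DNA detected by SYBR Green after saponin/triton lysis overnight; normalized to 0.29 uM artemisinin and DMSO.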

[4] = qHTS profiling of the MIPE4 collection as inhibitors of Plasmodium falciparum (3D7) proliferation (AID 743344);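 also: scaled between DMSO vehicle wells and 0.29 µM artemisinin as full inhibition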; conditions: P. falciparum 3D7 in erythrocytes, SYBR Green DNA fluorescence, 72 h; at 28.5 µM (top of the series) unless noted
In short: (§1)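 Erythrocytes infected with P. falciparum (0.3% parasitemia, 2.5% hematocrit) incubated with compounds 72 h at 37 C, 5% CO2. Lysis with saponin/Triton buffer containing SYBR Green I, overnight at room temperature in the dark; DNA fluorescence (485/535 nm) normalised to 0.29 uM artemisinin and DMSO.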

[5] = qHTS profiling of the MIPE4 collection as inhibitors of Plasmodium falciparum (DD2) proliferation (AID 743345); conditions: P. falciparum Dd2 in erythrocytes, SYBR Green DNA, 72 h; at 28.5 µM (top of the series) unless noted
In short: as §1

[6] = qHTS profiling of the MIPE4 collection as inhibitors of Plasmodium falciparum (DD2) proliferation (Rep 2) (AID 743346); conditions: P. falciparum Dd2 in erythrocytes, SYBR Green DNA, 72 h; at 28.5 µM (top of the series) unless noted
In short: as §1

[7] = qHTS profiling of the MIPE4 collection as inhibitors of Plasmodium falciparum (HB3) proliferation (AID 743347);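 also: plate controls were DMSO vehicle wells for no effect and artemisinin wells for full effect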; conditions: P. falciparum HB3 in erythrocytes, SYBR Green DNA, 72 h; at 28.5 µM (top of the series) unless noted
In short: as §1

[8] = High-throughput drug toxicity screening in the BPDCN cell line Gen2.2 (AID 1224824); conditions: Gen2.2 BPDCN cells; at 45.8 µM (top of the series) unless noted;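 also: cells exposed to compounds for 48 h before reading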
In short: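 Gen2.2, 500 cells/well, phenol red-free RPMI/10% FBS/Pen-Strep; 48 h cpd, 37 °C/5% CO2; CTG lum, 15 min RT. Norm: DMSO = 100%, bortezomib 9.2 uM final = 0%.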

[9] = High-throughput drug toxicity screening in the BPDCN cell line Cal-1 (AID 1224825); conditions: Cal-1 BPDCN cell viability, qHTS; at 45.8 µM (top of the series) unless noted
In short: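 Exponentially growing Cal-1 cells, 500 per well in phenol red-free RPMI with 10% FBS, were exposed to compounds for 48 h at 37 °C, 5% CO2. Viability was read by CellTiter-Glo luminescence and normalised to DMSO (100%) and 9.2 uM bortezomib (0%).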

[10] = qHTS assay for measurement of the activity of small molecule inhibitors on Zika virus induced Caspase-3 activity in human iPSC derived neural progenitor cells (hNPCs) (AID 1224857; active = well fitted curve in the direction sought with a large enough effect; an effect the other way counts as inactive or inconclusive; also: nearly all actives have a fitted effect of over 65% in size; also: potency is read from the fitted curve at half-maximal effect)
In short: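 Zika virus (2 FFU/cell) infection of human iPSC-derived NPCs, 6 h, following 1 h compound preincubation. Read-out: Caspase-Glo 3/7 luminescence.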

[11] = qHTS profiling for inhibitors of Plasmodium falciparum (3D7) proliferation (AID 743322);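 also: infected erythrocytes exposed to compound for 72 h before lysis; 100% = DMSO vehicle wells and 0% = 0.29 µM artemisinin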; conditions: P. falciparum 3D7 proliferation; at 28.7 µM (top of the series)
In short: as §1

SMILES	max response [1]	activity, percent of control [2]	remaining proliferation (% of control), lower = more inhibition [3]	parasite growth, % of DMSO control [4]	parasite growth remaining, % of DMSO control (lower = more inhibition) [5]	parasite growth, % of control (lower = inhibition) [6]	growth, % of control [7]	cell viability, % of control (lower = more cytotoxic) [8]	viability (% of control) [9]	Potency [10]	Potency [1]	remaining parasite growth % (stronger effect = lower value) [11] [%]
CC(=O)OCC(=O)[C@@]1(O)[C@H](C)C[C@H]2[C@@H]3C=C(C)C4=Cc5c(cnn5-c5ccccc5)C[C@]4(C)[C@@H]3[C@@H](O)C[C@@]21C	-18.2% (inactive)	-0.0557%	-1.72%	6.78%	6.63%	21.4%	10.8%	102%	45.8%	inactive	–	–
CC(NCc1ccc2c(c1)nc(NC(=O)c1ccc(-c3cn[nH]c3)s1)n2CC(C)(C)O)C(C)(C)C (configuration not stated)	–	-0.339%	-1%	5.17%	7.07%	9.25%	3.84%	2.71%	2.63%	inactive	9.35 µM (active)	–
COc1ccc2c(c1)CC[C@@H](CN(C)CC(=O)O)[C@H]2c1ccccc1	4.46% (inactive)	98.6%	–	31.6%	35.4%	28.4%	24.2%	39.9%	21.4%	inactive	–	–
C[C@@H]1CN(CC(=O)Nc2ccc3c(c2)Cc2cccc(-c4cc(=O)cc(N5CCOCC5)o4)c2S3)C[C@H](C)O1	–	3.61%	-0.663%	7.08%	20.9%	9.57%	2.59%	11.9%	13.3%	inactive	–	-0.753
COc1cc(=C2C=c3ccccc3=N2)[nH]c1=Cc1[nH]c(C)cc1C	–	1.12%	1.42%	4.63%	7.38%	15.9%	5.2%	17.7%	3.02%	inactive	7.43 µM (active)	–
COC(=O)[C@]12CCC(C)(C)C[C@@H]1[C@@H]1C(=O)C=C3[C@@]4(C)C=C(C#N)C(=O)C(C)(C)[C@@H]4CC[C@@]3(C)[C@]1(C)CC2	–	0.779%	2.29%	13.9%	7.23%	25.5%	11.3%	3.73%	2.87%	inactive	–	0.25
C[C@@H](Oc1cc(-n2cnc3ccc(CN4CCN(C)CC4)cc32)sc1C(N)=O)c1ccccc1C(F)(F)F	–	3.25%	1.38%	6.16%	7.2%	13.9%	6.6%	3.33%	3.46%	inactive	18.7 µM (active)	–
COc1cc2c(Oc3ccc(-c4cnc(Nc5ccc(F)cc5)n(C)c4=O)cc3F)ccnc2cc1OCCCN1CCOCC1	–	-0.143%	-1.33%	6.28%	6.26%	17%	9.39%	5.93%	0.783%	inactive	–	-2.59
CC(C)c1ccccc1Cc1cc(C(=O)Nc2ccc(S(=O)(=O)c3ccccc3C(C)(C)C)cc2)c(O)c(O)c1O	–	2.09%	-0.184%	5.18%	6.18%	11.2%	7.71%	20.8%	14.8%	inactive	–	0.404
COCCn1c2c([n+](Cc3cnccn3)c1C)C(=O)c1ccccc1C2=O	–	-0.193%	-1.98%	9.02%	6.3%	11.6%	6.61%	9.73%	3.5%	0.418 µM (active)	–	-1.59
Cn1c2cc(S(C)=O)sc2c2cnn(Cc3cccc(N)c3)c(=O)c21 (configuration not stated)	8.65% (inactive)	95% and 94.7%	53.2% and 65.3%	190%	102%	77%	367%	123%	100%	inactive	–	–
Cn1cc(-c2ccncc2)c(-c2ccc(OCc3ccc4ccccc4n3)cc2)n1	–	–	–	83.3%	98.3%	82.2%	65.2%	56.4%	38.2%	inactive	–	–
CC(C)(C)NC(=O)[C@H]1CN(Cc2cccnc2)CCN1C[C@@H](O)C[C@@H](Cc1ccccc1)C(=O)N[C@H]1c2ccccc2C[C@H]1O	–	–	–	19.6%	42.6%	27.8%	7.39%	129%	85.6%	inactive	–	–
CNC(=O)c1ccccc1Nc1nc(Nc2ccc(N3CCOCC3)cc2OC)ncc1Cl	–	–	–	10.8%	10.3%	22.9%	7.48%	18.7%	7.05%	inactive	–	–
Cc1cn2cc(C(=O)N(C)CCO)cc(N[C@@H]3CCOc4cccc(C)c43)c2n1	–	–	–	33.4%	86.7%	47.2%	47.6%	152%	114%	inactive	–	–
COCCOc1ccc2c(c1)ncn2-c1ccc2cccc(N3CCC(N)CC3)c2n1	–	–	–	5.56%	7.14%	13.1%	4.14%	3.06%	1.98%	inactive	–	–
CC(O)C1C(=O)N2C(C(=O)O)=C(SC3CNC(C(=O)N(C)C)C3)C(C)C12 (configuration not stated)	–	–	–	87.4%	93.4%	82.6%	75.4%	120%	98.9%	inactive	–	–
Cc1ccc(S(=O)(=O)Nc2cc(Cl)ccc2C(=O)Nc2nc(-c3ccccc3)cs2)cc1	–	6.55%	8.77%	–	16.4%	21.2%	49.7%	172%	96.8%	inactive	–	–
O=C(C=Cc1cccc(S(=O)(=O)Nc2ccccc2)c1)NO	–	0.981%	0.6%	4.9% [at 57.5 µM]	6.53% [at 57.5 µM]	18.3% [at 57.5 µM]	8.45% [at 57.5 µM]	8.69% [at 92.2 µM]	3.98% [at 92.2 µM]	inactive	–	–
CC1(C)CC(=O)c2c(C(F)(F)F)nn(-c3ccc(C(N)=O)c(NC4CCC(OC(=O)CN)CC4)c3)c2C1 (configuration not stated)	–	–	–	7.32%	8.43%	11.6%	4.41%	1.95%	13.9%	inactive	–	–
CCC1=C[C@@H]2CN(C1)Cc1c([nH]c3ccccc13)[C@@](C(=O)OC)(c1cc3c(cc1OC)N(C)[C@@H]1[C@@](O)(C(=O)OC)[C@H](OC(C)=O)[C@]4(CC)C=CCN5CC[C@]31[C@@H]54)C2	–	–	–	5.09%	7.41%	20.6%	8.82%	28.9%	14.5%	inactive	–	–
